The text below walks through data of publication PMC7862700, “An all-to-all approach to the identification of sequence-specific readers for epigenetic DNA modifications on cytosine”.

Assay in all cases: DAPPL (digital affinity profiling via proximity ligation, sequencing); 10 mM Tris-HCl pH 7.5, 50 mM NaCl, 1 mM DTT, 4% glycerol, room temperature, 30 min; GST-TFs on glutathione beads, 16-mer random dsDNA library, 0.1% formaldehyde crosslink after washing; high values mean tight binding
One assay deals with T1, FEV (Homo sapiens, UniProt Q99581 1-238).
T1 sequence: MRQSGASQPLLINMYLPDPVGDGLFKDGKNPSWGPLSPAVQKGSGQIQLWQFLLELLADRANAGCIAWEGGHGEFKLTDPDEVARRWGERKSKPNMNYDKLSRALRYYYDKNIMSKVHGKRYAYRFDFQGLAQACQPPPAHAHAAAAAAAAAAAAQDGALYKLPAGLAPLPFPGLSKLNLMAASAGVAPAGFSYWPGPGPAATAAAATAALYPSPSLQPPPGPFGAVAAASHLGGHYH
The note with it: protein: recombinant; tags: N-terminal GST; dsDNA, one strand shown. An outline of the steps: (§1)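 Human transcription factors were made in yeast as GST fusions, captured on glutathione beads and barcoded with DNA. With a tag-only sample included, the pool was incubated with 200 nmole of a random double-stranded 16-mer DNA library in Tris/NaCl/DTT/glycerol buffer at room temperature for 30 min, then crosslinked with 0.1% formaldehyde after washing, ligated by proximity, amplified and sequenced. For binding signal, each hexamer's read frequency for a factor is divided by its frequency for the tag-only sample.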

For a further assay, the target named is ETV5 (Homo sapiens, UniProt P41161 1-510). The note with it: protein: recombinant; tags: N-terminal GST; dsDNA, one strand shown. An outline of the steps: as §1
Sequence of ETV5 (P41161 whole entry): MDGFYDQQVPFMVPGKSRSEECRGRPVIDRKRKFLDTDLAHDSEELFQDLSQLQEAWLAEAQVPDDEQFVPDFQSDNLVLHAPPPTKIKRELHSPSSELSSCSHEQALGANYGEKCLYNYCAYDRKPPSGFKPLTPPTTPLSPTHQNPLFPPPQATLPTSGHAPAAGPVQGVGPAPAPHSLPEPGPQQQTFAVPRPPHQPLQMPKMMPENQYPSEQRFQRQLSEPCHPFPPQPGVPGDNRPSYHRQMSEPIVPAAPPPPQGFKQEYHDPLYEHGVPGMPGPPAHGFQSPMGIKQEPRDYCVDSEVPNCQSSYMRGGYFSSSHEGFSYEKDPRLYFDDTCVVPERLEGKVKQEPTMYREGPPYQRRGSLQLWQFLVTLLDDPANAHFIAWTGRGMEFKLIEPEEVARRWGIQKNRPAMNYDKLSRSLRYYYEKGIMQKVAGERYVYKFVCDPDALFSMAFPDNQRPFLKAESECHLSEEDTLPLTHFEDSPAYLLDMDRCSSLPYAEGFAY
The target in the next assay is HSF1 (Homo sapiens, UniProt Q00613 1-529). Conditions: protein: recombinant; tags: N-terminal GST; chain copies: 3; dsDNA, one strand shown. An outline of the steps: as §1
Sequence of HSF1 (Q00613 whole entry): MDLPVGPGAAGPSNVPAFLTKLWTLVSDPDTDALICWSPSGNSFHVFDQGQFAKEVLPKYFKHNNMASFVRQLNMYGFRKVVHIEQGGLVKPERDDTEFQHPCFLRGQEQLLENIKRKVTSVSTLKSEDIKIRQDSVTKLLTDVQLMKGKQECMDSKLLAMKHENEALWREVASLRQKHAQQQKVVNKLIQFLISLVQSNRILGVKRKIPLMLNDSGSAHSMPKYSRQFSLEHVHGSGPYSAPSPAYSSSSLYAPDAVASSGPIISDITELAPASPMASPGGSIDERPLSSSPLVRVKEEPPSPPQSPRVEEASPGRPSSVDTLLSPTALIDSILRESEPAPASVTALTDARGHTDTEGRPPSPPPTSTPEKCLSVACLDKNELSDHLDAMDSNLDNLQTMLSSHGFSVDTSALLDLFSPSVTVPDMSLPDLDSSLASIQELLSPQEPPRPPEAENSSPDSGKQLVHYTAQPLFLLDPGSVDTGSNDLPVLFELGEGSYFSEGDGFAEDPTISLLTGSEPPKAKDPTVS
A further assay has as its target T2, SPIC (Homo sapiens, UniProt Q8N5J4 1-248).
T2 sequence: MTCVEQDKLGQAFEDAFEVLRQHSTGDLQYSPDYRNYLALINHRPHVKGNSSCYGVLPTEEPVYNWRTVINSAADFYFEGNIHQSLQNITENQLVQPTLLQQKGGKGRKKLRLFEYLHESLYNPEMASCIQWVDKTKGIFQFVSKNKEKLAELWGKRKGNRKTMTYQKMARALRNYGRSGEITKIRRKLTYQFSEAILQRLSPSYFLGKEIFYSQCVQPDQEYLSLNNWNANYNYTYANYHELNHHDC
The note with it: protein: recombinant; tags: N-terminal GST; dsDNA, one strand shown. The procedure, abridged:
as §1

The target in the next assay is ELF4 (Homo sapiens, UniProt Q99607 1-663). Conditions: protein: recombinant; tags: N-terminal GST; dsDNA, one strand shown. An outline of the steps: as §1
Sequence of ELF4 (Q99607 whole entry): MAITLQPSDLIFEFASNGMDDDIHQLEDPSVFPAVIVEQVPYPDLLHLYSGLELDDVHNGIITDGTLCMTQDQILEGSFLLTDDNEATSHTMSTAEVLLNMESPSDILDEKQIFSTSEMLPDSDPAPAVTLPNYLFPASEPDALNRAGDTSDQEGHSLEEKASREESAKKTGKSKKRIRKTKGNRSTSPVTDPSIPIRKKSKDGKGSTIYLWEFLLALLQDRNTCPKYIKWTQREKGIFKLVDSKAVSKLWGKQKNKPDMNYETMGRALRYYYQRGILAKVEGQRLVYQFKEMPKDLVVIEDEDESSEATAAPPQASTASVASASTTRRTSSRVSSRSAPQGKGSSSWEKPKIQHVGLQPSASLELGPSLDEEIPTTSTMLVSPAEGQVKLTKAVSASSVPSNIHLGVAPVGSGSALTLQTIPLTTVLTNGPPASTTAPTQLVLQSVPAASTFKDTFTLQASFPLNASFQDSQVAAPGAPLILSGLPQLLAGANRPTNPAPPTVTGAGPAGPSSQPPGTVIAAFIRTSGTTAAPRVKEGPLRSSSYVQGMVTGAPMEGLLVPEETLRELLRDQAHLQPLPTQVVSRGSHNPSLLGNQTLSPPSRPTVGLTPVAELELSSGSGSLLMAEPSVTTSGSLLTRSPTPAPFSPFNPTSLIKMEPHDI
A further assay addresses T3, ELK4 (Homo sapiens, UniProt P28324-2 1-405).
T3 sequence: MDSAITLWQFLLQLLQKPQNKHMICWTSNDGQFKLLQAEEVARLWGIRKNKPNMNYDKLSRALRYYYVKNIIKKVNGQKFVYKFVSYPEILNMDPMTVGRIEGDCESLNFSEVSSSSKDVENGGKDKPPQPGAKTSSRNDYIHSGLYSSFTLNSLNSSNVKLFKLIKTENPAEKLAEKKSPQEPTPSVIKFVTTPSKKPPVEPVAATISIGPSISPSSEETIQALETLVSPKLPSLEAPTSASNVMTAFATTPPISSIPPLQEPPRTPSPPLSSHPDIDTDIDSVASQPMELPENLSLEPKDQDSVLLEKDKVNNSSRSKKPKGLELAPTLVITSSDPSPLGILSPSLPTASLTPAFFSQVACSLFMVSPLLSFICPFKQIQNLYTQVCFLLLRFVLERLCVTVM
Conditions: protein: recombinant; tags: N-terminal GST; dsDNA, one strand shown. The procedure, abridged: as §1

Another assay concerns the target T4, ETV2 (Homo sapiens, UniProt O00321 1-342).
T4 sequence: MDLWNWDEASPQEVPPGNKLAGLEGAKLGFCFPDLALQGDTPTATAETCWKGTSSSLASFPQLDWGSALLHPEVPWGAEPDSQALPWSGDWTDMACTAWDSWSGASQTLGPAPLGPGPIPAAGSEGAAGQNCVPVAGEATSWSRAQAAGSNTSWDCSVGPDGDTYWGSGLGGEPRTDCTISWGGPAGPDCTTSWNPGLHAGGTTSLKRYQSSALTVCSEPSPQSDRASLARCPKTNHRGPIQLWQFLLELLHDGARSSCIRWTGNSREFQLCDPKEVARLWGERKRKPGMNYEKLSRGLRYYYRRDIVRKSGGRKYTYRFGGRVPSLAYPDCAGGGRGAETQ
Conditions: protein: recombinant; tags: N-terminal GST; dsDNA, one strand shown. An outline of the steps: as §1

Another assay addresses T5, ELF3 (Homo sapiens, UniProt P78545 1-371).
T5 sequence: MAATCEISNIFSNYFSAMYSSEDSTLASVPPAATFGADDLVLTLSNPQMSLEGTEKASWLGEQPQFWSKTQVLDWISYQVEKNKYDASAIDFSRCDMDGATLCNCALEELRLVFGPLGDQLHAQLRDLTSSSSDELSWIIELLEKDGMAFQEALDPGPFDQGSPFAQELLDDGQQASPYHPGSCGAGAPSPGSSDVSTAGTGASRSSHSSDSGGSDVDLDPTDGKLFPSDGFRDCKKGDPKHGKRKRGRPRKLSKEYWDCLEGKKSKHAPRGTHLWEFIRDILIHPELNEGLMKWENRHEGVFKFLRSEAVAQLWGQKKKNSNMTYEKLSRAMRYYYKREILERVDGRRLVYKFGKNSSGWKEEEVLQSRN
Conditions: protein: recombinant; tags: N-terminal GST; dsDNA, one strand shown. The procedure, abridged:
as §1

The next assay deals with CRX (Homo sapiens, UniProt O43186 1-299). Conditions: protein: recombinant; tags: N-terminal GST; dsDNA, one strand shown. An outline of the steps: as §1
Sequence of CRX (O43186 whole entry): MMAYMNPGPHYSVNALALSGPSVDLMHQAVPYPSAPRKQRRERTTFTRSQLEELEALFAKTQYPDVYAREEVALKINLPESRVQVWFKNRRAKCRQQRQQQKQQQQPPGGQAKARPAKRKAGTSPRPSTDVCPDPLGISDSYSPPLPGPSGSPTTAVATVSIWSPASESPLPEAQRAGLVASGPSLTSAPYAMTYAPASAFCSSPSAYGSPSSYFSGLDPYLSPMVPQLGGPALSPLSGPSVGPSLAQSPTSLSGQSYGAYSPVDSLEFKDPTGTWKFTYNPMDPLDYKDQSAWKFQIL
The target in another assay is ETV1 (Homo sapiens, UniProt P50549 1-477). The note with it: protein: recombinant; tags: N-terminal GST; dsDNA, one strand shown. The procedure, abridged:
as §1

In another assay the target is T6, ERF (Homo sapiens, UniProt P50548 1-548).
T6 sequence: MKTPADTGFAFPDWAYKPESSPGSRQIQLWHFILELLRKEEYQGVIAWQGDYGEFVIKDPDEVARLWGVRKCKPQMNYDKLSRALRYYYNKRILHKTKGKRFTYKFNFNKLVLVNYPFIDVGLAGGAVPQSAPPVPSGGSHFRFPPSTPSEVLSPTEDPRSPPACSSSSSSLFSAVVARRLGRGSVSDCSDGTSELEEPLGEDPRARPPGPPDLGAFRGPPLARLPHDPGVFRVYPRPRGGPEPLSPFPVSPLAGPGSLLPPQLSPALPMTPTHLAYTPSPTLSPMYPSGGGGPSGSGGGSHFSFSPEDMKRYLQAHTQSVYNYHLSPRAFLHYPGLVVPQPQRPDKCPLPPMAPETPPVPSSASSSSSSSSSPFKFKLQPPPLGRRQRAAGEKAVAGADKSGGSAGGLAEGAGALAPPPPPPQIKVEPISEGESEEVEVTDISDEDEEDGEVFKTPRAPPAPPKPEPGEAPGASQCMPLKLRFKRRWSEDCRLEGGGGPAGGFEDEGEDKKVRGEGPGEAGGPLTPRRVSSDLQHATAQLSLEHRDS
The note with it: protein: recombinant; tags: N-terminal GST; dsDNA, one strand shown. The procedure, abridged: as §1

The next assay addresses T7, ETV3L (Homo sapiens, UniProt Q6ZN32 1-361).
T7 sequence: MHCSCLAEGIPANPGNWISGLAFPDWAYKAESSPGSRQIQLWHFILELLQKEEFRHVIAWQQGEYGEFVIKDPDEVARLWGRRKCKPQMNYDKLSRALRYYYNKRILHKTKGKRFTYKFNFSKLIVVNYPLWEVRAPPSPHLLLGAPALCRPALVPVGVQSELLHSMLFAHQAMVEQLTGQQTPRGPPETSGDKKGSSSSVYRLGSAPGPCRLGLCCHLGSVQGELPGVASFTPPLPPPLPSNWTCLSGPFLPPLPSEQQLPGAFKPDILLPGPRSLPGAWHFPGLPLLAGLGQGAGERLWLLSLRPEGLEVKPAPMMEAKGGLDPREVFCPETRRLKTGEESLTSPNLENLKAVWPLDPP
The note with it: protein: recombinant; tags: N-terminal GST; dsDNA, one strand shown. An outline of the steps:
as §1

The next assay concerns the target T8, ETS2 (Homo sapiens, UniProt P15036 1-469).
T8 sequence: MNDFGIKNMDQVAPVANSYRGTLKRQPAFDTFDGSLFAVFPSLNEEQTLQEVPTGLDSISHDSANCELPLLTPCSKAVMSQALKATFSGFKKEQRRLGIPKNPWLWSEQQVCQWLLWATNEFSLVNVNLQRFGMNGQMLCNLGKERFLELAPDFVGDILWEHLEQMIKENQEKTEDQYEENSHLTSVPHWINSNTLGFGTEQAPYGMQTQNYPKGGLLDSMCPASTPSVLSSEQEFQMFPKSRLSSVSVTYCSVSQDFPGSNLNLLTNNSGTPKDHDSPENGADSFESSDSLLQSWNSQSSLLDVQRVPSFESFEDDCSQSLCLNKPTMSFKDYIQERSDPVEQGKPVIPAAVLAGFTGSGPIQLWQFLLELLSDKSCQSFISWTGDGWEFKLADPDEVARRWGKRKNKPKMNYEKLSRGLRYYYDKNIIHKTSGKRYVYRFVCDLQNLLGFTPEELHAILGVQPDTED
Conditions: protein: recombinant; tags: N-terminal GST; dsDNA, one strand shown. An outline of the steps: as §1

Another assay deals with T9, SPDEF (Homo sapiens, UniProt O95238 1-335).
T9 sequence: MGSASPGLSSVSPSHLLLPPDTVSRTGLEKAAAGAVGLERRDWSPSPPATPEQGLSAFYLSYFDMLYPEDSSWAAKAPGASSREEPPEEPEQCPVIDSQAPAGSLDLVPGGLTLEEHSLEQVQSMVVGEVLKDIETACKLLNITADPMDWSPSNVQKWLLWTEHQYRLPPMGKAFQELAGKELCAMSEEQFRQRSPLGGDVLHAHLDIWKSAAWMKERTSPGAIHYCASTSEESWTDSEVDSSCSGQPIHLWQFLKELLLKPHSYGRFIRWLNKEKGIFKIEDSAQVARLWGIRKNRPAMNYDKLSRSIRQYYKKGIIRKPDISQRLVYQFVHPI
The note with it: protein: recombinant; tags: N-terminal GST; dsDNA, one strand shown. The procedure, abridged: as §1

Another assay addresses T10, ETV7 (Homo sapiens, UniProt Q9Y603 1-341).
T10 sequence: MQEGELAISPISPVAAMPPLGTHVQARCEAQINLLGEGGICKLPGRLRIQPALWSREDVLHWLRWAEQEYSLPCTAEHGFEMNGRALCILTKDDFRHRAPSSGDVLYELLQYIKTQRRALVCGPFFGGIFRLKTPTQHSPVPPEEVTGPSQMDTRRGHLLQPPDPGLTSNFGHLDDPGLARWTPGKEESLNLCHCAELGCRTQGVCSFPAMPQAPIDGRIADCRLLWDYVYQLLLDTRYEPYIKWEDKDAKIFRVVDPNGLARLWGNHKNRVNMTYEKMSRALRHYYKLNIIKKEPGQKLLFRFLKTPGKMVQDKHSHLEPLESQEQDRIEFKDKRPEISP
The note with it: protein: recombinant; tags: N-terminal GST; dsDNA, one strand shown. An outline of the steps:
as §1

Another assay deals with T11, ELF5 (Homo sapiens, UniProt Q9UKW6-2 1-255).
T11 sequence: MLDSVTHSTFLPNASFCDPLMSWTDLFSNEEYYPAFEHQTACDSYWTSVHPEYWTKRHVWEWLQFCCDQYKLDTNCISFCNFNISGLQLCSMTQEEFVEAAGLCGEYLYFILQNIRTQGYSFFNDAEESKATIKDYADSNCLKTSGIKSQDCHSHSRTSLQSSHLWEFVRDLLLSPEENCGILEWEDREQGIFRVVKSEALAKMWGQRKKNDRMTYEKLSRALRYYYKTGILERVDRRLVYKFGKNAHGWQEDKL
The note with it: protein: recombinant; tags: N-terminal GST; dsDNA, one strand shown. An outline of the steps: as §1

For the next assay, the target named is T12, ETV3 (Homo sapiens, UniProt P41162-2 1-143).
T12 sequence: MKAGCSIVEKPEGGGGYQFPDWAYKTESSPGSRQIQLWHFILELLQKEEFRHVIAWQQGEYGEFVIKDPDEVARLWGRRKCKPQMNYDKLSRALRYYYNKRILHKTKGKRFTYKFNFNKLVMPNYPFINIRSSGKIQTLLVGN
The note with it: protein: recombinant; tags: N-terminal GST; dsDNA, one strand shown. An outline of the steps: as §1

The target of another assay is ETV6 (Homo sapiens, UniProt P41212 1-452). The note with it: protein: recombinant; tags: N-terminal GST; dsDNA, one strand shown. The procedure, abridged:
as §1

Sequence of ETV6 (P41212 whole entry): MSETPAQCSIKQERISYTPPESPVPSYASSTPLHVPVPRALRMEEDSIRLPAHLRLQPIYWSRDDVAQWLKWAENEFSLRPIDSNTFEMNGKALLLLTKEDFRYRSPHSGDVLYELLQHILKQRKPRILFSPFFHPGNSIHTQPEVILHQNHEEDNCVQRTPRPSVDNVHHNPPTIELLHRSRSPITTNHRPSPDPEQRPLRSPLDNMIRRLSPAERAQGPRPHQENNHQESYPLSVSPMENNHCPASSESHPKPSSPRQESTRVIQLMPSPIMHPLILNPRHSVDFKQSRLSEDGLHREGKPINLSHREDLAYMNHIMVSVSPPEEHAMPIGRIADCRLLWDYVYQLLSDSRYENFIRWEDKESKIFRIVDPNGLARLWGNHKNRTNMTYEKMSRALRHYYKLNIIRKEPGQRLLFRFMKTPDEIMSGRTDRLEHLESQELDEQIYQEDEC
Sequence of ETV1 (P50549 whole entry): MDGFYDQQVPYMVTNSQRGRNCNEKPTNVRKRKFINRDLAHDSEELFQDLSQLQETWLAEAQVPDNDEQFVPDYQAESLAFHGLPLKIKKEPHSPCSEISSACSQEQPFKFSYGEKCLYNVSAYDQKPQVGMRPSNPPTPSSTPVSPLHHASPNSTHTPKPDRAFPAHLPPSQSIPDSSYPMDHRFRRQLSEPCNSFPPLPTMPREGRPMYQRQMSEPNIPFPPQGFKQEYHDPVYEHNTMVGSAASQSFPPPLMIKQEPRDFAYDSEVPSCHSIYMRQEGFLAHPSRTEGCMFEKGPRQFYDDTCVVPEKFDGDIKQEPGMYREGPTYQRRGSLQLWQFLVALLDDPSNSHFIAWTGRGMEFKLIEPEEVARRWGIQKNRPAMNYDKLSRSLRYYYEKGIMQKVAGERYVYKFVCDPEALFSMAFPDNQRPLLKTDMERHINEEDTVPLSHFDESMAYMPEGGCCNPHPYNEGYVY

Turning to TGGTTT, the binding signal in the assay with FEV was 1.54 fold enrichment (6-mer frequency, TF over GST control); with ETV5 it was 1.71 fold enrichment (6-mer frequency, TF over GST control); in the assay with HSF1 it was 1.4 fold enrichment (6-mer frequency, TF over GST control); in the assay with SPIC it was 1.67 fold enrichment (6-mer frequency, TF over GST control); with ELF4 it was 1.54 fold enrichment (6-mer frequency, TF over GST control); with ELK4, 1.52 fold enrichment (6-mer frequency, TF over GST control). In addition, the binding signal is 1.34 fold enrichment (6-mer frequency, TF over GST control) with ETV2; 1.5 fold enrichment (6-mer frequency, TF over GST control) with ELF3; 1.5 fold enrichment (6-mer frequency, TF over GST control) in the assay with CRX; 1.69 fold enrichment (6-mer frequency, TF over GST control) with ETV1; 1.53 fold enrichment (6-mer frequency, TF over GST control) with ERF; 1.51 fold enrichment (6-mer frequency, TF over GST control) with ETV3L. In addition, the binding signal in the assay with ETS2 is 1.54 fold enrichment (6-mer frequency, TF over GST control); with SPDEF it was 1.49 fold enrichment (6-mer frequency, TF over GST control); with ETV7 it was 1.44 fold enrichment (6-mer frequency, TF over GST control); with ELF5 it was 1.54 fold enrichment (6-mer frequency, TF over GST control); with ETV3 it was 1.52 fold enrichment (6-mer frequency, TF over GST control); in the assay with ETV6 it was 1.67 fold enrichment (6-mer frequency, TF over GST control).
